# From PubChem BioAssay (NCATS)
# Results filed as inconclusive are left out. Where a call stands in place of a potency, no number is given. The source made the active and inactive calls. Unless noted, calls come from the whole dose curve.
# Experiments:
# [1] = qHTS for Inhibitors of the Functional Ribonucleoprotein Complex (vRNP) of Lassa (LASV) Arenavirus: LASV Primary Screen - GLuc reporter signal (AID 1347082; calls by dose curve; tested in HEK293 reporter line; note: nearly all actives have a fitted effect of over 60% in size)
# [2] = qHTS for Inhibitors of the Functional Ribonucleoprotein Complex (vRNP) of Lassa (LASV) Arenavirus: Viability assay - alamar blue signal for LASV Primary Screen (AID 1347083; calls by dose curve; tested in HEK293 reporter line; note: nearly all actives have a fitted effect of over 80% in size)
# [3] = qHTS for Inhibitors of the Functional Ribonucleoprotein Complex (vRNP) of Lymphocytic Choriomeningitis Arenaviruses (LCMV): Viability assay - alamar blue signal for LCMV Primary Screen (AID 1347085; calls by dose curve; tested in HEK293 reporter line; note: nearly all actives have a fitted effect of over 80% in size)
# [4] = molecular target: Nucleoprotein (Lymphocytic choriomeningitis virus (strain Armstrong)) (UniProt P09992); test: qHTS for Inhibitors of the Functional Ribonucleoprotein Complex (vRNP) of Lymphocytic Choriomeningitis Arenaviruses (LCMV): LCMV Primary Screen - GLuc reporter signal (AID 1347086); note: nearly all actives have a fitted effect of over 70% in size
# Potency is the fitted concentration of half-maximal effect.
# Chain of Nucleoprotein (Lymphocytic choriomeningitis virus (strain Armstrong)) (P09992 whole entry, looked up): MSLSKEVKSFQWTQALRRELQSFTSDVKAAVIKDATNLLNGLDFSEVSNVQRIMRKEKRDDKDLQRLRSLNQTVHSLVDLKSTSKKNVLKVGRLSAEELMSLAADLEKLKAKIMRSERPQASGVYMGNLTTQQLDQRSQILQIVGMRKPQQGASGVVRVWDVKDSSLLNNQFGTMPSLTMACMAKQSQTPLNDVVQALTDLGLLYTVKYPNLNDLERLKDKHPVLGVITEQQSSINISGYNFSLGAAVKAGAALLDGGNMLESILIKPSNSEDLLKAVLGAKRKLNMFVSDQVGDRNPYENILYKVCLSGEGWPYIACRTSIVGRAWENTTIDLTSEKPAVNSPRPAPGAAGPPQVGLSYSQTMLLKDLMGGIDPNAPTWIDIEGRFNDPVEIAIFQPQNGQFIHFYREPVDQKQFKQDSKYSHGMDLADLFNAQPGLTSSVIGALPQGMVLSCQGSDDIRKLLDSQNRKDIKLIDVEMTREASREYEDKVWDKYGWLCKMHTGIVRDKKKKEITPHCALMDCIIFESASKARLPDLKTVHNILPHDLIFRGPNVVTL
SMILES,Potency [1],Potency [2],Potency [3],Potency [4]
C1=CCOCc2cc(ccc2OCCN2CCCC2)Nc2nccc(n2)-c2cccc(c2)OCC1,12.2 µM (active),7.69 µM (active),24.3 µM (active),
O=C(NC1CCNCC1)c1[nH]ncc1NC(=O)c1c(Cl)cccc1Cl,3.43 µM (active),0.769 µM (active),0.968 µM (active),1.93 µM (active)
Cc1cc([C@@H](C)Nc2ccccc2C(=O)O)c2nc(N3CCOCC3)cc(=O)n2c1,39.5 µM (active),5.59 µM (active),,
COc1nc(C)cnc1NS(=O)(=O)c1cccnc1-c1ccc(-c2nnco2)cc1,inactive,inactive,inactive,inactive
COc1ccc2c(c1)CC[C@@H](CN(C)CC(=O)O)[C@H]2c1ccccc1,inactive,10.9 µM (active),4.85 µM (active),
Cn1cc(-c2ccc3nnc(C(F)(F)c4ccc5ncccc5c4)n3n2)cn1,inactive,inactive,inactive,inactive
CCC(=O)N[C@H]1CC[C@H](C(=O)N(C)c2ccc(-c3nc4ccccc4o3)cc2)C1,9.68 µM (active),3.43 µM (active),2.17 µM (active),3.43 µM (active)
COc1cc(OC2CCN(C)CC2)ccc1Nc1ncc2c(n1)n(C1CCCC1)c(=O)n2C,inactive,24.3 µM (active),17.2 µM (active),
Nc1ccc(S(=O)(=O)Nc2ccccc2)cc1,inactive,inactive,inactive,inactive
CCN(CC)CCOc1ccc(Nc2ncc3cc(-c4c(Cl)cccc4Cl)c(=O)n(C)c3n2)cc1,1.93 µM (active),0.0306 µM (active),0.172 µM (active),
NC(=O)c1ccc(N(C(N)=O)c2c(F)cccc2F)nc1-c1ccc(F)cc1F,inactive,34.3 µM (active),17.2 µM (active),
O=C(NCCS(=O)(=O)c1ccc(C(F)(F)F)cn1)c1ccc(Cl)cc1,inactive,inactive,inactive,inactive
CC(C)(C)c1cnc(CSc2cnc(NC(=O)C3CCNCC3)s2)o1,6.11 µM (active),0.968 µM (active),0.968 µM (active),
O=C(Nc1cccnc1)N1CCC(Cc2cccc(Oc3ccc(C(F)(F)F)cn3)c2)CC1,21.7 µM (active),15.3 µM (active),,
CCC(=O)N1CCN(c2ccc(-n3c(=O)ccc4cnc5ccc(-c6cnc7ccccc7c6)cc5c43)cc2C(F)(F)F)CC1,0.0385 µM (active),0.0153 µM (active),0.0273 µM (active),0.0685 µM (active)
COc1cc2c(cc1OC)CC(=O)N(CCCN(C)C[C@H]1Cc3cc(OC)c(OC)cc31)CC2,inactive,inactive,inactive,
CC(NCc1ccc2c(c1)nc(NC(=O)c1ccc(-c3cn[nH]c3)s1)n2CC(C)(C)O)C(C)(C)C (stereo not drawn),1.93 µM (active),0.485 µM (active),1.72 µM (active),
OC[C@H]1O[C@@H](n2cnc3c2NC=NC[C@@H]3O)C[C@H]1O,inactive,inactive,inactive,inactive

SMILES,Potency [1],Potency [2],Potency [3],Potency [4]
O=C(Nc1cc(Cl)cc2c1[nH]c1cnccc12)c1cccnc1,24.3 µM (active),21.7 µM (active),24.3 µM (active),
CC[C@@H]1C(=O)N(C)c2cnc(Nc3ccc(C(=O)NC4CCN(C)CC4)cc3OC)nc2N1C1CCCC1,0.0769 µM (active),0.0485 µM (active),0.153 µM (active),0.0306 µM (active)
CN(C)CC/C=C1/c2ccccc2COc2ccc(CC(=O)O)cc21,inactive,inactive,inactive,inactive
OCc1ccccn1,inactive,inactive,inactive,inactive
CC(=O)Nc1ccc(O)cc1,inactive,inactive,inactive,inactive
Nc1nc2ccc([N+](=O)[O-])cc2s1,inactive,inactive,inactive,
CN1CCN(c2c(F)cc3c(=O)c(C(=O)O)cn4c3c2OCN4C)CC1,inactive,inactive,inactive,inactive
Cc1ccc(C(N)=O)cc1Nc1nccc(-c2cn(C(C)C)c3cnccc23)n1,24.3 µM (active),15.3 µM (active),21.7 µM (active),
CC(=O)N[C@@H](CCC(N)=O)C(=O)O,inactive,inactive,inactive,inactive
CCOc1cc2ncc(C#N)c(Nc3ccc(F)c(Cl)c3)c2cc1NC(=O)C=CCN(C)C,10.9 µM (active),1.93 µM (active),19.3 µM (active),24.3 µM (active)
O=C(O)Cc1ccccc1Oc1ccc(Cl)cc1Cl,inactive,inactive,inactive,inactive
COc1ccccc1-c1cccc(-c2c(O)c3cc(C#N)c(Cl)cc3[nH]c2=O)c1,inactive,inactive,inactive,inactive
CNC(=O)c1cc(Oc2ccc(NC(=O)Nc3cc(C(C)(C)C)nn3-c3ccc4ncccc4c3)c(F)c2)ccn1,7.69 µM (active),19.3 µM (active),24.3 µM (active),
N#Cc1c(O)c2c(-c3ccc(-c4ccccc4O)cc3)csc2[nH]c1=O,inactive,inactive,inactive,inactive
C[C@@H](N)C1CCC(C(=O)Nc2ccncc2)CC1 (stereo partly drawn),inactive,21.7 µM (active),0.863 µM (active),9.68 µM (active)
COc1ccc2c(c1)c1c3n2CCN(C)C3=NCC1,inactive,inactive,inactive,inactive
Cc1cccc(-c2nn(C(=S)Nc3ccccc3)cc2-c2ccnc3ccccc23)n1,inactive,inactive,inactive,inactive
Clc1ccc(-c2nc3sccn3c2C=NOCc2ccc(Cl)c(Cl)c2)cc1,inactive,inactive,inactive,inactive
